Reference: the supplement of paper PMC11018630
Counter-ions that a name gives are not always drawn. ± gives the standard deviation of the averaged measurements. In all, about 1,100 compounds were measured (“day of extracellular matrix detachment from plate”: median about 16, lowest 2% from about 10 on). Shown is part of a subset that was picked to be rich in the lowest values.

These compounds were tested on RDEB dermal fibroblasts EB71 (assay: day of extracellular matrix detachment from plate (days); higher = delayed detachment (less fibrotic matrix)). Details: compound concentration: 10 uM.
For `O=C(O)CCC(=O)c1ccc(-c2ccccc2)cc1` [Fenbufen], the “day of extracellular matrix detachment from plate” value (from here on “day”) was 13. In the case of `Nc1nc(=O)n([C@@H]2CS[C@H](CO)O2)cc1F` [Emtricitabine], the “day” value is reported as 19.3 ± 6.3. In the case of `O=c1ccn([C@@H]2O[C@H](CO)[C@@H](O)[C@H]2O)c(=O)[nH]1` [Uridine], the “day” value is reported as 12. `COc1ccc(CC2c3cc(OC)c(OC)cc3CC[N+]2(C)CCC(=O)OCCCCCOC(=O)CC[N+]2(C)CCc3cc(OC)c(OC)cc3C2Cc2ccc(OC)c(OC)c2)cc1OC` (stereo not given) [Atracurium Besylate] was tested, and the “day” value was 15.7 ± 6.3. With `COc1ccc(C[C@@H]2c3cc(OC)c(OC)cc3CC[N@+]2(C)CCC(=O)OCCCCCOC(=O)CC[N@@+]2(C)CCc3cc(OC)c(OC)cc3[C@H]2Cc2ccc(OC)c(OC)c2)cc1OC` [Cisatracurium Besylate] the “day” value was 10 ± 1.7. With `CCC(=O)O[C@@H](O[P@](=O)(CCCCc1ccccc1)CC(=O)N1C[C@H](C2CCCCC2)C[C@H]1C(=O)O)C(C)C` [Fosinopril Sodium] the “day” value was 19. In the case of `OC(Cn1cncn1)(Cn1cncn1)c1ccc(F)cc1F` [Fluconazole], the “day” value is reported as 12.7 ± 2.9. `Nc1ccc(C(=O)NCC(=O)O)cc1` [Sodium 4-aminohippurate Hydrate] was tested, and the “day” value was 13. For `Cn1c(=O)c2c(ncn2CC2OCCO2)n(C)c1=O` [Doxofylline], the “day” value was 13. `CN(C)CCC[C@@]1(c2ccc(F)cc2)OCc2cc(C#N)ccc21` [Escitalopram Oxalate] was tested, and the “day” value was 13. For `OC[C@@H](O)[C@@H](O)[C@H](O)[C@@H](O)CO` [Sorbitol], the “day” value was 16. For `O=C[C@H](O)[C@@H](O)[C@H](O)CO` [Xylose], the “day” value was 10 ± 1.7. In the case of `OC[C@@H](O)[C@@H](O)[C@H](O)[C@H](O)CO` [D-Mannitol], the “day” value is reported as 13.7 ± 8.1. For `COc1cc2ncnc(Nc3ccc(F)c(Cl)c3)c2cc1OCCCN1CCOCC1` [Gefitinib (ZD1839)], the “day” value was 29.4 ± 6. With `N#C[C@@H]1C[C@@H]2C[C@@H]2N1C(=O)[C@@H](N)C12CC3CC(CC(O)(C3)C1)C2` [Saxagliptin hydrate] the “day” value was 16.3 ± 1.1. In the case of `CCCc1nc(C)c2c(=O)nc(-c3cc(S(=O)(=O)N4CCN(CC)CC4)ccc3OCC)[nH]n12` [Vardenafil HCl Trihydrate], the “day” value is reported as 16. With `COC(=O)C1=C(C)NC(C)=C(C(=O)OCCN2CCN(C(c3ccccc3)c3ccccc3)CC2)C1c1cccc([N+](=O)[O-])c1` (stereo not given) [Manidipine] the “day” value was 20.3 ± 2.3. For `COC(=O)C1=C(C)NC(C)=C(C(=O)OCCN2CCN(C(c3ccccc3)c3ccccc3)CC2)C1c1cccc([N+](=O)[O-])c1` (stereo not given) [Manidipine 2HCl], the “day” value was 18.3 ± 4. In the case of `O=C(c1cc(Cc2n[nH]c(=O)c3ccccc23)ccc1F)N1CCN(C(=O)C2CC2)CC1`, the “day” value is reported as 27.8 ± 5.5. `CC1(C)S[C@@H]2[C@H](NC(=O)C(C(=O)O)c3ccccc3)C(=O)N2[C@H]1C(=O)O` (stereo not given in full) [Carbenicillin disodium] was tested, and the “day” value was 18. For `CSc1nc2cc(Cl)c(Oc3cccc(Cl)c3Cl)cc2[nH]1` [Triclabendazole], the “day” value was 13. In the case of `CN(C)/N=N/c1[nH]cnc1C(N)=O` [Dacarbazine], the “day” value is reported as 11. With `CCC[C@H](N[C@@H](C)C(=O)N1[C@H](C(=O)O)C[C@@H]2CCCC[C@@H]21)C(=O)OCC` [Perindopril Erbumine] the “day” value was 21 ± 1.7. `OC(CCN1CCCC1)(c1ccccc1)C1CCCCC1` (stereo not given) [Procyclidine HCl] was tested, and the “day” value was 16 ± 1.7. With `CC1(C)[C@H](C(=O)O)N2C(=O)C[C@H]2S1(=O)=O` [Sulbactam sodium] the “day” value was 11 ± 1.7. For `CC1(C)[C@H](C(=O)O)N2C(=O)C[C@H]2S1(=O)=O` [Sulbactam], the “day” value was 10 ± 1.7. In the case of `CC1(C)S[C@@H]2[C@H](NC(=O)Cc3ccccc3)C(=O)N2[C@H]1C(=O)O` [Penicillin G Sodium], the “day” value is reported as 13. With `C[C@]1(Cn2ccnn2)[C@H](C(=O)O)N2C(=O)C[C@H]2S1(=O)=O` [Tazobactam] the “day” value was 20 ± 1.7. In the case of `CC(C)(Oc1ccc(Cl)cc1)C(=O)O` [Clofibric Acid], the “day” value is reported as 13. In the case of `CC(=O)O[C@]1(C(C)=O)CC[C@H]2[C@@H]3C[C@H](C)C4=CC(=O)C=C[C@]4(C)[C@@]3(F)[C@@H](O)C[C@@]21C` [Fluorometholone Acetate], the “day” value is reported as 27.2 ± 3.5. In the case of `N#CC(c1ccc(Cl)cc1)c1c(Cl)cc(-n2ncc(=O)[nH]c2=O)cc1Cl` (stereo not given) [Diclazuril], the “day” value is reported as 15.7 ± 6.3. `O=C(O)CCc1nc2ccccc2[nH]1` [Procodazole] was tested, and the “day” value was 13. `N#C/C(=C1/SC[C@@H](c2ccc(Cl)cc2Cl)S1)n1ccnc1` [Luliconazole] was tested, and the “day” value was 13. For `C[N+]1(C)CCC(OC(=O)C(O)(c2ccccc2)C2CCCC2)C1` (stereo not given) [Glycopyrrolate], the “day” value was 20.3 ± 2.9. With `CCN(CC)CCOCCOC(=O)C(CC)(CC)c1ccccc1` [Oxeladin Citrate] the “day” value was 13. For `CN1C2=CC(=O)/C(=N\NC(N)=O)C=C2CC1S(=O)(=O)O` (stereo not given) [Carbazochrome sodium sulfonate (AC-17)], the “day” value was 16.7 ± 2.3. In the case of `C/C(O)=C(\C#N)C(=O)Nc1ccc(C(F)(F)F)cc1` [Teriflunomide], the “day” value is reported as 13. `NCCc1ccc(O)c(O)c1` [Dopamine HCl] was tested, and the “day” value was 15.7 ± 6.3. With `C[C@](N)(Cc1ccc(O)c(O)c1)C(=O)O` [Methyldopa] the “day” value was 10.3 ± 1.1. With `C[C@@](Cc1ccc(O)c(O)c1)(NN)C(=O)O` [Carbidopa] the “day” value was 15.7 ± 6.3. `CO/N=C(\C(=O)N[C@@H]1C(=O)N2C(C(=O)O)=C(COC(N)=O)CS[C@H]12)c1ccco1` [Cefuroxime sodium] was tested, and the “day” value was 17. In the case of `NCCCCC(NC(=O)C1CCCN1C(=O)C1CSSCC(N)C(=O)NC(Cc2ccc(O)cc2)C(=O)NC(Cc2ccccc2)C(=O)NC(CCC(N)=O)C(=O)NC(CC(N)=O)C(=O)N1)C(=O)NCC(N)=O` (stereo not given) [Lypressin Acetate], the “day” value is reported as 23 ± 1.7. In the case of `COc1cc(Nc2ncc3c(n2)-c2ccc(Cl)cc2C(c2c(F)cccc2OC)=NC3)ccc1C(=O)O` [Alisertib (MLN8237)], the “day” value is reported as 25. `CC[C@H](NC(=O)[C@H](C)NC)C(=O)N1C[C@@H](O)C[C@H]1Cc1c(-c2[nH]c3cc(F)ccc3c2C[C@@H]2C[C@H](O)CN2C(=O)[C@H](CC)NC(=O)[C@H](C)NC)[nH]c2cc(F)ccc12` [Birinapant] was tested, and the “day” value was 19 ± 6.9. `CC(=O)O[C@]1(C(C)=O)CC[C@H]2[C@@H]3C[C@H](C)C4=CC(=O)CC[C@]4(C)[C@H]3CC[C@@]21C` [Medroxyprogesterone acetate] was tested, and the “day” value was 19.3 ± 6.3. `[I-].[K+]` [Potassium Iodide] was tested, and the “day” value was 15.7 ± 6.3. `CCN1CC(CCN2CCOCC2)C(c2ccccc2)(c2ccccc2)C1=O` (stereo not given) [Doxapram HCl] was tested, and the “day” value was 18. `CN(C)CCc1c[nH]c2ccc(CS(=O)(=O)N3CCCC3)cc12` [Almotriptan Malate] was tested, and the “day” value was 19.3 ± 6.3. For `NC(=O)Cc1cccc(C(=O)c2ccccc2)c1N` [Nepafenac], the “day” value was 14.3 ± 2.9. `CN1CCC(=C2c3ccccc3CCc3cccnc32)CC1` [Azatadine dimaleate] was tested, and the “day” value was 18. For `Cc1ccc(NC(=O)c2ccc(CN3CCN(C)CC3)cc2)cc1Nc1nc(-c2cccnc2)cs1` [Masitinib (AB1010)], the “day” value was 36. In the case of `CC(C)(C)c1nc(-c2cccc(NS(=O)(=O)c3c(F)cccc3F)c2F)c(-c2ccnc(N)n2)s1`, the “day” value is reported as 32.5 ± 2.1. With `CO/N=C(\C(=O)N[C@@H]1C(=O)N2C(C(=O)OCOC(=O)C(C)(C)C)=C(/C=C\c3scnc3C)CS[C@H]12)c1csc(N)n1` [Cefditoren pivoxil] the “day” value was 15.7 ± 6.3. For `CCOC(=O)[C@H](CCc1ccccc1)N[C@H]1CS[C@H](c2cccs2)CN(CC(=O)O)C1=O` [Temocapril HCl], the “day” value was 19.3 ± 6.3. `CCC[S+]([O-])c1ccc2[nH]c(NC(=O)OC)nc2c1` (stereo not given) [Albendazole Oxide] was tested, and the “day” value was 16. `CC1(C)S[C@@H]2[C@H](NC(=O)[C@H](N)c3ccc(O)cc3)C(=O)N2[C@H]1C(=O)O` [Amoxicillin Sodium] was tested, and the “day” value was 15.7 ± 6.3. `CC1(C)S[C@@H]2[C@H](NC(=O)[C@H](N)c3ccc(O)cc3)C(=O)N2[C@H]1C(=O)O` [Amoxicillin] was tested, and the “day” value was 16.7 ± 2.3. For `CC(C)C(=O)Oc1ccc(CO)cc1[C@H](CCN(C(C)C)C(C)C)c1ccccc1` [Fesoterodine Fumarate], the “day” value was 15.7 ± 6.3. `O=C(O)c1ccccc1` [Benzoic Acid] was tested, and the “day” value was 13. `Cc1nc(=O)c2cc(CN(C)c3ccc(C(=O)N[C@@H](CCC(=O)O)C(=O)O)s3)ccc2[nH]1` [Raltitrexed] was tested, and the “day” value was 25. In the case of `NS(=O)(=O)c1cc2c(cc1Cl)N=C(CSCc1ccccc1)NS2(=O)=O` [Benzthiazide], the “day” value is reported as 13. `CC(=O)O[C@]1(C(C)=O)CC[C@H]2[C@@H]3C=C(Cl)C4=CC(=O)CC[C@]4(C)[C@H]3CC[C@@]21C` [Chlormadinone acetate] was tested, and the “day” value was 26.2 ± 10. With `CO[C@@H]1[C@@H](OC(N)=O)[C@@H](O)[C@H](Oc2ccc3c(O)c(NC(=O)c4ccc(O)c(CC=C(C)C)c4)c(=O)oc3c2C)OC1(C)C` [Novobiocin Sodium] the “day” value was 15.7 ± 6.3. For `O=S(=O)(O)Oc1ccc(C(c2ccc(OS(=O)(=O)O)cc2)c2ccccn2)cc1` [Sodium Picosulfate], the “day” value was 14.5 ± 4. With `Cc1cccc(C)c1NC(=O)C1CCCCN1C` (stereo not given) [Mepivacaine HCl] the “day” value was 16.5 ± 6.2. In the case of `C[N+](C)(C)CCO.[Cl-]` [Choline Chloride], the “day” value is reported as 13. In the case of `O=C(CCCCCCNC(=O)c1cnc(N(c2ccccc2)c2ccccc2)nc1)NO` [Rocilinostat (ACY-1215)], the “day” value is reported as 27. For `Cc1nnc(C(C)C)n1C1C[C@H]2CC[C@@H](C1)N2CC[C@H](NC(=O)C1CCC(F)(F)CC1)c1ccccc1` (stereo in doubt) [Maraviroc], the “day” value was 12. For `NC[C@H]1CC[C@H](C(=O)O)CC1` [Tranexamic Acid], the “day” value was 23 ± 1.7. For `CC1(O)CCC(C(C)(C)O)CC1` (stereo not given) [Terpin (hydrate)], the “day” value was 17.
